# Reference: PubChem BioAssay (Tox21)
# Values joined by “and” are separate entries in the source; they are usually repeats but may differ in a detail not shown here. Equal entries are not always repeated. Results filed as inconclusive are left out. Where a call stands in place of a potency, no number is given. A structure can be active in one record and inactive in another. Active and inactive are the calls of the source. Calls follow the shape of the dose curve; as a rule, active = well fitted curve in the direction sought with a large enough effect in the repeat runs; inconclusive = weak or mixed curves; inactive = no such curve, though single readings can be large; an effect the other way counts as inactive or inconclusive.
# Experiment: Human pregnane X receptor (PXR) small molecule agonists, qHTS cell viability counter screen (AID 1346977); also: nearly all actives have a fitted effect of over 50% in size
# Settings: PXR-Luc HepG2 viability, CellTiter-Fluor, 24 h; series mostly up to 92.4 µM; activity change, negative = cytotoxicity: at the top concentration
# Outline: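 PXR-Luc HepG2 cells (2,000/well, 5% charcoal-stripped FBS) preincubated 5 hr, then exposed to compounds 24 hr at 37 C. Viability read in the same wells by CellTiter-Fluor fluorescence, reagent added at 23 hr, 1 hr incubation.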
# Potency is read from the fitted curve at half-maximal effect.
row,Structure (SMILES),Potency
1,O=c1[nH]c(=O)n([C@H]2CCCO2)cc1F,inactive
2,C=CCNC(N)=S,inactive
3,c1ccc2c(c1)ccc1ccccc12,inactive
4,CC(=O)OCC(=O)[C@@]12N=C(C)O[C@@H]1C[C@H]1[C@@H]3CCC4=CC(=O)C=C[C@]4(C)[C@H]3[C@@H](O)C[C@@]12C,inactive
5,Cc1ccc2oc(=O)ccc2c1,inactive
6,CCC(O)OC(O)CC (centres undefined),inactive
7,O=C(O)c1ccc(C(=O)O)cc1,inactive
8,CCCCCCCCCCCCc1ccccc1,inactive
9,CCCCCC1=CCCC1=O,inactive
10,CCCCC(CC)COC(=O)CCCCC(=O)OCC(CC)CCCC (centres undefined),inactive
11,CCCCCC(N)=O,inactive
12,CC(=O)c1ccccc1,inactive
13,CSCCC=O,inactive
14,Cc1ccc(N(C)C)cc1,inactive
15,CCCCCCCC(=O)OC,inactive
16,CCc1cccc(C)c1N,inactive
17,OCC(CO)(CBr)CBr,inactive
18,CC[C@H](C)C(=O)O[C@H]1C[C@@H](C)C=C2C=C[C@H](C)[C@H](CC[C@@H]3C[C@@H](O)CC(=O)O3)[C@H]21,inactive
19,CN(C)CCCN,inactive

row,Structure (SMILES),Potency
1,O=S1(=O)CC=CC1,39.8 µM (active) and inactive
2,CC(C)(C)[C@@H](O)[C@@H](Cc1ccc(Cl)cc1)n1cncn1,inactive
3,C#CCN(C)Cc1ccccc1,inactive
4,C[Si](O[Si](C)(C)C)O[Si](C)(C)C,inactive
5,Oc1cccc2ccccc12,inactive
6,CCCCCC/C(C=O)=C\c1ccccc1,inactive
7,CCCCCCCCCCCCCCO,inactive
8,Nc1cc([N+](=O)[O-])ccc1O,39.8 µM (active) and 54.2 µM (active)
9,O=C(O)c1cc(O)c(O)c(O)c1,49 µM (active) and inactive
10,O=C(O)c1ccc2c(c1)C(=O)OC2=O,inactive
11,O=C(Oc1ccccc1)c1ccccc1,inactive
12,OC[C@H]1O[C@@](CO)(O[C@H]2O[C@H](CO)[C@@H](O)[C@H](O)[C@H]2O)[C@@H](O)[C@@H]1O,inactive
13,O=c1[nH]c(=O)n([C@H]2C[C@H](O)[C@@H](CO)O2)cc1Br,inactive
14,CC(=O)CC(=O)Nc1ccccc1C,inactive
15,Fc1ccc(Br)cc1,inactive
16,CC(c1cc2ccccc2s1)N(O)C(N)=O (centres undefined),inactive
17,C=CCOC(=O)c1ccccc1C(=O)OCC=C,inactive
18,CC1CCC(C(C)C)C(O)C1 (centres undefined),inactive
19,Cc1cccnc1,inactive

# Experiment: Caspase-3/7 induction in HepG2 cells by small molecules, qHTS assay (AID 1346978); also: nearly all actives have a fitted effect of over 15% in size
# Settings: HepG2 caspase-3/7 activation, Caspase-Glo luminescence, 17 h; series mostly up to 92.4 µM; caspase activation: at the top concentration
# Outline: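 Wild-type HepG2 cells (2,000/well) were settled 5 h at 37 C, 5% CO2, then exposed to compounds in DMSO for 17 h. Caspase-3/7 activity was read by luminescence 30 min after adding Caspase-Glo 3/7 reagent at room temperature.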
Structure (SMILES),Potency,caspase activation
O=c1[nH]c(=O)n([C@H]2CCCO2)cc1F,inactive,
C=CCNC(N)=S,inactive,
c1ccc2c(c1)ccc1ccccc12,inactive,
CC(=O)OCC(=O)[C@@]12N=C(C)O[C@@H]1C[C@H]1[C@@H]3CCC4=CC(=O)C=C[C@]4(C)[C@H]3[C@@H](O)C[C@@]12C,inactive,
Cc1ccc2oc(=O)ccc2c1,inactive,
CCC(O)OC(O)CC (centres undefined),inactive,
O=C(O)c1ccc(C(=O)O)cc1,inactive,
CCCCCCCCCCCCc1ccccc1,inactive,
CCCCCC1=CCCC1=O,inactive,
CCCCC(CC)COC(=O)CCCCC(=O)OCC(CC)CCCC (centres undefined),,2.16% (inactive)
CCCCCC(N)=O,inactive,
CC(=O)c1ccccc1,inactive,
CSCCC=O,inactive,
Cc1ccc(N(C)C)cc1,inactive,
CCCCCCCC(=O)OC,inactive,
CCc1cccc(C)c1N,inactive,
OCC(CO)(CBr)CBr,inactive,
CC[C@H](C)C(=O)O[C@H]1C[C@@H](C)C=C2C=C[C@H](C)[C@H](CC[C@@H]3C[C@@H](O)CC(=O)O3)[C@H]21,55.2 µM (active) and inactive,
CN(C)CCCN,inactive,

Structure (SMILES),Potency,caspase activation
O=S1(=O)CC=CC1,59 µM (active) and inactive,
CC(C)(C)[C@@H](O)[C@@H](Cc1ccc(Cl)cc1)n1cncn1,inactive,
C#CCN(C)Cc1ccccc1,inactive,
C[Si](O[Si](C)(C)C)O[Si](C)(C)C,inactive,
Oc1cccc2ccccc12,inactive,
CCCCCC/C(C=O)=C\c1ccccc1,inactive,
CCCCCCCCCCCCCCO,inactive,
Nc1cc([N+](=O)[O-])ccc1O,inactive,
O=C(O)c1cc(O)c(O)c(O)c1,inactive,
O=C(O)c1ccc2c(c1)C(=O)OC2=O,inactive,
O=C(Oc1ccccc1)c1ccccc1,inactive,
OC[C@H]1O[C@@](CO)(O[C@H]2O[C@H](CO)[C@@H](O)[C@H](O)[C@H]2O)[C@@H](O)[C@@H]1O,inactive,
O=c1[nH]c(=O)n([C@H]2C[C@H](O)[C@@H](CO)O2)cc1Br,inactive,
CC(=O)CC(=O)Nc1ccccc1C,inactive,
Fc1ccc(Br)cc1,inactive,
CC(c1cc2ccccc2s1)N(O)C(N)=O (centres undefined),inactive,
C=CCOC(=O)c1ccccc1C(=O)OCC=C,inactive,
CC1CCC(C(C)C)C(O)C1 (centres undefined),inactive,
Cc1cccnc1,inactive,

# Experiment: Caspase-3/7 induction in CHO-K1 cells by small molecules, qHTS cell viability counter screen (AID 1346979); also: nearly all actives have a fitted effect of over 35% in size
# Settings: CellTiter-Fluor fluorescence, 17 h; series mostly up to 92.4 µM; activity change, negative = cytotoxicity: at the top concentration
# Outline: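 Wild-type CHO-K1 cells (1,500/well) treated with compound after 5 h plating; after 16 h at 37C, viability read as CellTiter-Fluor fluorescence following 1 h reagent incubation, in the same wells as the caspase read.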
Structure (SMILES),"activity change, negative = cytotoxicity",Potency
O=c1[nH]c(=O)n([C@H]2CCCO2)cc1F,8.6% [at 42.5 µM] (inactive),
C=CCNC(N)=S,,inactive
c1ccc2c(c1)ccc1ccccc12,,inactive
CC(=O)OCC(=O)[C@@]12N=C(C)O[C@@H]1C[C@H]1[C@@H]3CCC4=CC(=O)C=C[C@]4(C)[C@H]3[C@@H](O)C[C@@]12C,,inactive
Cc1ccc2oc(=O)ccc2c1,2.27% (inactive),
CCC(O)OC(O)CC (centres undefined),,inactive
O=C(O)c1ccc(C(=O)O)cc1,,inactive
CCCCCCCCCCCCc1ccccc1,,inactive
CCCCCC1=CCCC1=O,5.24% (inactive),
CCCCC(CC)COC(=O)CCCCC(=O)OCC(CC)CCCC (centres undefined),,inactive
CCCCCC(N)=O,-1.11% (inactive),
CC(=O)c1ccccc1,,inactive
CSCCC=O,,inactive
Cc1ccc(N(C)C)cc1,,inactive
CCCCCCCC(=O)OC,,inactive
CCc1cccc(C)c1N,,inactive
OCC(CO)(CBr)CBr,,inactive
CC[C@H](C)C(=O)O[C@H]1C[C@@H](C)C=C2C=C[C@H](C)[C@H](CC[C@@H]3C[C@@H](O)CC(=O)O3)[C@H]21,,69.6 µM (active)
CN(C)CCCN,,inactive

Structure (SMILES),"activity change, negative = cytotoxicity",Potency
O=S1(=O)CC=CC1,,29.6 µM (active) and inactive
CC(C)(C)[C@@H](O)[C@@H](Cc1ccc(Cl)cc1)n1cncn1,-7.77% (inactive),
C#CCN(C)Cc1ccccc1,,inactive
C[Si](O[Si](C)(C)C)O[Si](C)(C)C,,inactive
Oc1cccc2ccccc12,,inactive
CCCCCC/C(C=O)=C\c1ccccc1,,inactive
CCCCCCCCCCCCCCO,,inactive
Nc1cc([N+](=O)[O-])ccc1O,,54.5 µM (active) and 60.8 µM (active)
O=C(O)c1cc(O)c(O)c(O)c1,,30.9 µM (active)
O=C(O)c1ccc2c(c1)C(=O)OC2=O,,inactive
O=C(Oc1ccccc1)c1ccccc1,-0.502% (inactive),
OC[C@H]1O[C@@](CO)(O[C@H]2O[C@H](CO)[C@@H](O)[C@H](O)[C@H]2O)[C@@H](O)[C@@H]1O,,inactive
O=c1[nH]c(=O)n([C@H]2C[C@H](O)[C@@H](CO)O2)cc1Br,,inactive
CC(=O)CC(=O)Nc1ccccc1C,,inactive
Fc1ccc(Br)cc1,,inactive
CC(c1cc2ccccc2s1)N(O)C(N)=O (centres undefined),,inactive
C=CCOC(=O)c1ccccc1C(=O)OCC=C,,inactive
CC1CCC(C(C)C)C(O)C1 (centres undefined),,inactive
Cc1cccnc1,,inactive
